Reference: PubChem BioAssay (EPA / NIEHS)
Values joined by “and” are separate entries in the source; they are usually repeats but may differ in a detail not shown here. Equal values may be shown once. Active and inactive are the calls of the source. How the source made its calls: active means hit-call score of the fitted dose curve at least 0.9, where 1 is the maximum; inactive means score below 0.9.

Tests used:
[1] = target: Transcription factor E2F1 (Homo sapiens) (UniProt Q01094); experiment: ATG_E2F_CIS: Attagene CIS-FACTORIAL HepG2 Assay for human E2F Transcription Factor 1 (AID 2282935); details: HepG2 Attagene cis-reporter, E2F reporter RNA transcripts; actives raise or lower the signal
Procedure, shortened: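 Gain or loss of reporter transcript, fitted against DMSO, reflects E2F1-driven transcription. Transiently transfected HepG2 dosed 24 h before RNA isolation. Quantified by fluorescent RT-PCR products separated by capillary electrophoresis.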

[2] = ATG_E_Box_CIS: Attagene CIS-FACTORIAL HepG2 Assay for human Enhancer Box (E-box) (AID 2282936); details: HepG2 E-box cis-reporter transcription, actives raise or lower the signal
Procedure, shortened: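 E-box-driven reporter transcripts measured in transiently transfected HepG2 after 24 h exposure: RNA reverse-transcribed, PCR-amplified, fluorescently labelled, digested and resolved by capillary electrophoresis. Gain or loss relative to DMSO.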

[3] = ATG_M_61_CIS: Attagene CIS-FACTORIAL HepG2 Assay for M61 Transcription Factor (Internal Marker) (AID 2282937); details: HepG2 Attagene CIS-FACTORIAL M61 internal marker reporter; actives raise or lower the signal
Procedure, shortened: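 HepG2 cells transiently transfected with cis-element-driven multiple reporter transcription units, dosed for 24 h. Reporter mRNA measured by RT-PCR, 6-FAM primer-extension labelling, HpaI digestion and capillary electrophoresis; bidirectional fit versus DMSO baseline.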

[4] = ATG_EGR_CIS: Attagene CIS-FACTORIAL HepG2 Assay for human Early Growth Response 1 (EGR1) (AID 2282938); details: HepG2 Attagene CIS-FACTORIAL EGR reporter mRNA; actives raise or lower the signal
Procedure, shortened: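 HepG2 cells transiently transfected with cis-promoter-driven multiplexed reporter transcription units; reporter mRNA measured 24 h after compound dosing by RT-PCR, 6-FAM primer extension, HpaI digestion and capillary electrophoresis. Bidirectional fit versus DMSO baseline.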

[5] = ATG_M_19_CIS: Attagene CIS-FACTORIAL HepG2 Assay for M19 Transcription Factor (Internal Marker) (AID 2282939); details: HepG2 Attagene CIS-FACTORIAL M19 internal marker reporter; actives raise or lower the signal
Procedure, shortened: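 HepG2, MRTU transient transfection, 24 h dosing. Total RNA → RT-PCR → 6-FAM primer extension → HpaI digest → CE fluorescence. Bidirectional curve fit, DMSO negative control.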

[6] = ATG_ERE_CIS: Attagene CIS-FACTORIAL HepG2 Assay for Estrogen Response Element (ERE) (AID 2282940); details: HepG2 ERE cis-reporter, Attagene RNA transcript; actives raise or lower the signal
Procedure, shortened: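 After a 24 h chemical treatment, RNA from reporter-transfected HepG2 cells is reverse-transcribed, PCR-amplified and fluorescently labelled. Fragments separated by capillary electrophoresis give reporter signal; DMSO serves as negative control.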

[7] = ATG_Ets_CIS: Attagene CIS-FACTORIAL HepG2 Assay for human Erythroblast Transformation Specific (ETS) (AID 2282941); details: HepG2 ETS cis-reporter transcription, actives raise or lower the signal
Procedure, shortened: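 Bidirectional fit versus DMSO of reporter mRNA signal, detected by RT-PCR and capillary electrophoresis in HepG2 cells transiently transfected with cis-element reporters and dosed 24 h.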

[8] = target: Hepatocyte nuclear factor 3-beta (Homo sapiens) (UniProt Q9Y261); experiment: ATG_FoxA2_CIS: Attagene CIS-FACTORIAL HepG2 Assay for human Forkhead box A2 (FOXA2) (AID 2282942); details: HepG2 cis-reporter transcription factor activity, 24 h; actives raise or lower the signal
Procedure, shortened: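 HepG2 cells transiently transfected with multiple cis-regulated reporter transcription units, dosed for 24 h. Reporter mRNA measured by RT-PCR, 6-FAM labelling, HpaI digestion and capillary electrophoresis; bidirectional fitting against DMSO baseline.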

[9] = ATG_FoxO_CIS: Attagene CIS-FACTORIAL HepG2 Assay for human Forkhead box O (FoxO) (AID 2282943); details: HepG2 Attagene cis-reporter, FoxO element, mRNA; actives raise or lower the signal
Procedure, shortened: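 HepG2, transient MRTU transfection (cis element, endogenous TFs). Dose 24 h. TriZol RNA → oligo(dT) RT → PCR → 6-FAM primer extension → HpaI cut → CE. Gain/loss vs DMSO.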

[10] = ATG_GLI_CIS: Attagene CIS-FACTORIAL HepG2 Assay for human Zinc Finger Protein GLI1 (AID 2282945); details: HepG2, Attagene cis-factorial reporter mRNA, GLI element; actives raise or lower the signal
Procedure, shortened: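 Bidirectional curve fits relative to DMSO, using reporter mRNA levels from RT-PCR plus capillary electrophoresis. Cells were HepG2 transiently carrying cis-regulated reporter constructs, harvested 24 h after dosing.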

[11] = target: Bile acid receptor (Homo sapiens) (UniProt Q96RI1); experiment: ATG_IR1_CIS: Attagene CIS-FACTORIAL HepG2 Assay for human Nuclear Receptor Subfamily 1 Group H Member 4 (NR1H4), IR1 submotif (AID 2282946); details: IR1 reporter transcription, actives raise or lower the signal
Procedure, shortened: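 HepG2 cells transiently transfected with multiplexed cis-element reporter units read endogenous transcription factor activity. After 24 h compound exposure, reporter mRNA was quantified by RT-PCR, fluorescent labelling, HpaI digestion and capillary electrophoresis; bidirectional fitting versus DMSO baseline.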

[12] = ATG_GRE_CIS: Attagene CIS-FACTORIAL HepG2 Assay for human Glucocorticoid Response Elements (GRE) (AID 2282947); details: HepG2 GRE cis-reporter, Attagene multiplex mRNA; actives raise or lower the signal
Procedure, shortened: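 Reporter transcripts read by RT-PCR with capillary electrophoresis fluorescence after a 24 h chemical exposure of HepG2 cells transiently transfected with multiple cis-element reporter units. Gain or loss fitted against DMSO.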

[13] = ATG_ISRE_CIS: Attagene CIS-FACTORIAL HepG2 Assay for human Interferon Regulatory Factor 1 (IRF1) binding to an Interferon-Stimulated Response Element (ISRE) (AID 2282948); details: HepG2 ISRE cis-reporter (Attagene), mRNA transcription readout; actives raise or lower the signal
Procedure, shortened: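 Uses HepG2 liver cells transfected with cis-regulated reporters and measures mRNA 24 h post-dosing through RT-PCR, primer-extension labelling and capillary electrophoresis, with DMSO as negative control.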

[14] = ATG_M_32_CIS: Attagene CIS-FACTORIAL HepG2 Assay for M32 Transcription Factor (Internal Marker) (AID 2282949); details: HepG2 Attagene cis-factorial M32 reporter, mRNA; actives raise or lower the signal;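 further: background control marker of the multiplexed CIS panel rather than a real target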
Procedure, shortened: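 HepG2 human liver cells transiently transfected with cis-promoter-driven multiple reporter transcription units, dosed 24 h. Reporter mRNA quantified by RT-PCR, FAM-labelled primer extension, HpaI digest and capillary electrophoresis; bidirectional fit versus DMSO baseline.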

[15] = ATG_M_06_CIS: Attagene CIS-FACTORIAL HepG2 Assay for M06 Transcription Factor (Internal Marker) (AID 2282950); details: HepG2 Attagene CIS-FACTORIAL M06 internal marker reporter; actives raise or lower the signal
Procedure, shortened: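 Measured 24 h post-dosing in transiently transfected HepG2 cells, this internal-marker endpoint reports reporter mRNA via RT-PCR with fluorescent primer extension and capillary electrophoresis. DMSO served as negative control and baseline for bidirectional fitting.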

[16] = target: Hypoxia-inducible factor 1-alpha (Homo sapiens) (UniProt Q16665); experiment: ATG_HIF1a_CIS: Attagene CIS-FACTORIAL HepG2 Assay for human Hypoxia Inducible Factor 1 (HIF1A) (AID 2282951); details: HepG2 Attagene cis-factorial HIF1a reporter transcription; actives raise or lower the signal
Procedure, shortened: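 HepG2 cells transiently transfected with multiplexed cis-promoter reporter units; reporter mRNA read 24 h after dosing by RT-PCR, 6-FAM primer-extension labelling, HpaI digestion and capillary electrophoresis. Bidirectional fit versus DMSO baseline.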

[17] = target: Hepatocyte nuclear factor 6 (Homo sapiens) (UniProt Q9UBC0); experiment: ATG_HNF6_CIS: Attagene CIS-FACTORIAL HepG2 Assay for human Hepatocyte Nuclear Factor 6 (HNF6) (AID 2282952); details: HepG2 Attagene cis-factorial HNF6 reporter transcription; actives raise or lower the signal
Procedure, shortened: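 Endogenous transcription factor activity in human HepG2 liver cells was captured through cis-regulated reporter constructs. After 24 h treatment, reporter mRNA was measured by RT-PCR with capillary electrophoresis, and activity was fitted in both directions relative to DMSO.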

[18] = ATG_MRE_CIS: Attagene CIS-FACTORIAL HepG2 Assay for human Metal Responsive Element (MRE) (AID 2282954); details: HepG2 MRE cis-reporter transcription, Attagene multiplex; actives raise or lower the signal
Procedure, shortened: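 Endogenous MRE-dependent transcription read as reporter mRNA in transiently transfected human HepG2 cells at 24 h. RNA reverse-transcribed, PCR-amplified, labelled and resolved by capillary electrophoresis; gain or loss relative to DMSO.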

[19] = target: Heat shock factor protein 1 (Homo sapiens) (UniProt Q00613); experiment: ATG_HSE_CIS: Attagene CIS-FACTORIAL HepG2 Assay for human Heat Shock Transcription Factor 1 (HSE) (AID 2282953); details: HepG2 HSE cis-reporter, Attagene RNA transcription; actives raise or lower the signal
Procedure, shortened: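 Reporter mRNA induction in HepG2 is measured 24 h after dosing, using transiently transfected multiplexed cis-regulated reporter units. Signal comes from capillary electrophoresis of labelled RT-PCR products, with DMSO as negative control.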

[20] = ATG_GATA_CIS: Attagene CIS-FACTORIAL HepG2 Assay for human GATA Binding Protein (AID 2282944); details: HepG2 GATA cis-element reporter, Attagene multiplex mRNA; actives raise or lower the signal
Procedure, shortened: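 Cells: HepG2, transiently transfected with cis-regulated reporter transcription units. Exposure: 24 h. Detection: RT-PCR plus capillary electrophoresis of FAM-labeled fragments. Analysis: bidirectional, DMSO as baseline.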

Measured: AC50

Chain of Transcription factor E2F1 (Homo sapiens) (Q01094 whole entry, looked up): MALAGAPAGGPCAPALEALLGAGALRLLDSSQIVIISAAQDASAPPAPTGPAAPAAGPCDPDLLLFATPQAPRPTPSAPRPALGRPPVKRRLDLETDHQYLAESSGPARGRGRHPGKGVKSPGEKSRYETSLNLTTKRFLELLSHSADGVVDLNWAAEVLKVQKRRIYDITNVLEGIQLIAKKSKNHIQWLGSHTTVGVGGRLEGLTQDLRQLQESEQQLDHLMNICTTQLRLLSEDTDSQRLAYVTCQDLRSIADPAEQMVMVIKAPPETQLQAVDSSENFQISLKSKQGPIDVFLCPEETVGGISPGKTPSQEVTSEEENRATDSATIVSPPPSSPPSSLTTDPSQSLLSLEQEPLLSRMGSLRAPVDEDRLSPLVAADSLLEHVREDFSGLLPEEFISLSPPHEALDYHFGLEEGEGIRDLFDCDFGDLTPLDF
Chain of Heat shock factor protein 1 (Homo sapiens) (Q00613 whole entry, looked up): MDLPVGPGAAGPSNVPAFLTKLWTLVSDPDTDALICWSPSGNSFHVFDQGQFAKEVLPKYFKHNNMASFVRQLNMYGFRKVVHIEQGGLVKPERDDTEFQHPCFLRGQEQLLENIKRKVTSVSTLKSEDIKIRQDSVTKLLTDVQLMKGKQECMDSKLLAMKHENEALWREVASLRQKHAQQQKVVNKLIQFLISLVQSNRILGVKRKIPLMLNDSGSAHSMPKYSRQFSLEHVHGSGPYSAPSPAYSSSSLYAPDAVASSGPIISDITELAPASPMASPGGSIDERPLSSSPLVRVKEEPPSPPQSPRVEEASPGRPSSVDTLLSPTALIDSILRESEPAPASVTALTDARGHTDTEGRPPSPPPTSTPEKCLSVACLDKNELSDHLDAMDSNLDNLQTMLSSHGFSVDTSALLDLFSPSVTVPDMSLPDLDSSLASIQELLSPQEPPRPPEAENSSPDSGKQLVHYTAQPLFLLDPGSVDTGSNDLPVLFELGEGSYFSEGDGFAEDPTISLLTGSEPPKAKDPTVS
Chain of Hepatocyte nuclear factor 3-beta (Homo sapiens) (Q9Y261 whole entry, looked up): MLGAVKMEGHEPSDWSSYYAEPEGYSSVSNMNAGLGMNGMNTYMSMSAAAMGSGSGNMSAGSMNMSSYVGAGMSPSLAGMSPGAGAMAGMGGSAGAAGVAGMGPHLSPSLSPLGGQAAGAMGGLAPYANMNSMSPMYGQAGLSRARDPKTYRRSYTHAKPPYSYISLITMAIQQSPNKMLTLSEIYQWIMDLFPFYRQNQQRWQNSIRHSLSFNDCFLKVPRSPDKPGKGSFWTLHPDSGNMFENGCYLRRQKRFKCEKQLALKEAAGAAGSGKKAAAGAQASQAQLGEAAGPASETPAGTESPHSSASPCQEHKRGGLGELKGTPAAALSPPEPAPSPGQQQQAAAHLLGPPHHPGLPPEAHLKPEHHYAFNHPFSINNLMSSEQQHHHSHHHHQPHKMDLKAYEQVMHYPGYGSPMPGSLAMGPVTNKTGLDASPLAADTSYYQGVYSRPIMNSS
Chain of Hepatocyte nuclear factor 6 (Homo sapiens) (Q9UBC0 whole entry, looked up): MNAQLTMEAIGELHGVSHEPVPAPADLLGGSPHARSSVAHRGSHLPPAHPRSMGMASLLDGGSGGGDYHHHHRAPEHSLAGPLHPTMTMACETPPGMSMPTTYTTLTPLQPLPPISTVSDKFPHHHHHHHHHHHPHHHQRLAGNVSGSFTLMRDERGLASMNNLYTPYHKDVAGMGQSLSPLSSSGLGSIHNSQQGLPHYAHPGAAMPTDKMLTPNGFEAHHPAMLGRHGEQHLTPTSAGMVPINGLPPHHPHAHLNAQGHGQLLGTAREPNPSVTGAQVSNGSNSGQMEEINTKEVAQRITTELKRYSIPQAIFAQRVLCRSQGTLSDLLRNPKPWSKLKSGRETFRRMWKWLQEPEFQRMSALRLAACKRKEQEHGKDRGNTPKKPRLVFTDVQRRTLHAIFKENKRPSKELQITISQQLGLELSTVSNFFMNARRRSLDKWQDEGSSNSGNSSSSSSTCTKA
Chain of Hypoxia-inducible factor 1-alpha (Homo sapiens) (Q16665 whole entry, looked up): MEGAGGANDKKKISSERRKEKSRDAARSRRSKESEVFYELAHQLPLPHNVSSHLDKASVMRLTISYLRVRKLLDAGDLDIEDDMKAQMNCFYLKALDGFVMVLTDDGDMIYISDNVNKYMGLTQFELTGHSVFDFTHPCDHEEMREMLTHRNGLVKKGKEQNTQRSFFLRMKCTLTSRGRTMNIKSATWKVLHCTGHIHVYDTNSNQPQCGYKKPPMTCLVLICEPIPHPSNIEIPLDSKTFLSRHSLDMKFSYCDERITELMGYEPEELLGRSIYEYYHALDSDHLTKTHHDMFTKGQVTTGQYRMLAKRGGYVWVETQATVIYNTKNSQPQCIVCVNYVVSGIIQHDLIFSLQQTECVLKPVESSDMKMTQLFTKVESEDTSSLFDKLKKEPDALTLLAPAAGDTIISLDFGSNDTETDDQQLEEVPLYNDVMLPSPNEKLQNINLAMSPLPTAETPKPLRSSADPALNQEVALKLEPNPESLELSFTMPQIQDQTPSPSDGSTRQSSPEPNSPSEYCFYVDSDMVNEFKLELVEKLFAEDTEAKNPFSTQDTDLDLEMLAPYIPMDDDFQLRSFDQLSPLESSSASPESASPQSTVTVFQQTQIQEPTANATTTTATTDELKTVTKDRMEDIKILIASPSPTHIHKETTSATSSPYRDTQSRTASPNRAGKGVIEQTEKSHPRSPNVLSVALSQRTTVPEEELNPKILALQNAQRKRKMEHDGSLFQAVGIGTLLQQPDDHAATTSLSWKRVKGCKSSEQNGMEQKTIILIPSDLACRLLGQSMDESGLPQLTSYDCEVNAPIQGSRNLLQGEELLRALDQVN
Chain of Bile acid receptor (Homo sapiens) (Q96RI1 whole entry, looked up): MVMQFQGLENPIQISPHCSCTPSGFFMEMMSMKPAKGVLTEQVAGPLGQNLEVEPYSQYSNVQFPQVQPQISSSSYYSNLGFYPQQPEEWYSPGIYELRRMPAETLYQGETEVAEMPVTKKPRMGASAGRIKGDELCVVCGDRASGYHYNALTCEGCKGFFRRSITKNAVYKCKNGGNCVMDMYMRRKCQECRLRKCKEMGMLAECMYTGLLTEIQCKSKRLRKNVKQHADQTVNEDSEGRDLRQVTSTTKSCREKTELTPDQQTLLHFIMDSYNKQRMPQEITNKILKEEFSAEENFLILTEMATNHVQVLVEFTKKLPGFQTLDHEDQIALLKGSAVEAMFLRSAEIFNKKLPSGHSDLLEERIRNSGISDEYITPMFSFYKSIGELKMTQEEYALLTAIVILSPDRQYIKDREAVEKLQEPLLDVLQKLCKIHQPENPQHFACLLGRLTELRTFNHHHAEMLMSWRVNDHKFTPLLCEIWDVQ

OCC(F)(F)OC(F)(F)C(F)(F)OC(F)(F)C(F)(F)OC(F)(F)CO
active: [6] 0.506 µM
not listed: [19] | [20]
inactive: all other assays above

CCNc1nc(Cl)nc(NC(C)(C)C)n1
active: [6] 8.92 µM
not listed: [20]
inactive: all other assays above

CCOP(=S)(OCC)SCSCC
active: [6] 14.9 µM | [18] 151 µM
not listed: [20]
inactive: all other assays above

c1ccc2c(c1)Nc1ccccc1S2
active: [6] 16.2 µM
not listed: [11] | [12] | [20]
inactive: all other assays above

COC(=O)C(F)(F)C(F)(F)OC(F)(C(F)(F)F)C(F)(F)OC(F)=C(F)F (configuration not stated)
active: [6] 303 nM and 563 nM and 514 nM
not listed: [19] | [20]
inactive: all other assays above

O=[N+]([O-])c1ccc(Cl)c(Cl)c1
not listed: [20]
inactive: all other assays above

c1nc[nH]n1
active: [6] 29 µM
not listed: [20]
inactive: all other assays above

[N-]=[N+]=[N-]
not listed: [11] | [19]
inactive: all other assays above

CC(Cc1ccc(OCC(=O)O)cc1)NCC(O)c1csc(C(F)(F)F)n1 (configuration not stated)
not listed: [11] | [19]
inactive: all other assays above

ClC(Cl)c1ccccc1
not listed: [11]
inactive: all other assays above

Cc1ccc([N+](=O)[O-])cc1C
not listed: [12] | [20]
inactive: all other assays above

CC1(C)CN=C(NN=C(/C=C/c2ccc(C(F)(F)F)cc2)/C=C/c2ccc(C(F)(F)F)cc2)NC1
active: [2] 13.7 µM | [6] 0.303 µM | [8] 11.1 µM | [11] 6.99 µM | [13] 18.4 µM | [14] 17.4 µM | [17] 17.3 µM | [19] 18 µM | [18] 6.34 µM
not listed: [5]
inactive: all other assays above

O=S1(=O)OCC2C(CO1)C1(Cl)C(Cl)=C(Cl)C2(Cl)C1(Cl)Cl (configuration not stated)
active: [2] 26.5 µM | [4] 179 µM | [6] 1.84 µM | [10] 186 µM | [13] 100 µM | [19] 142 µM | [18] 163 µM
not listed: [20]
inactive: all other assays above

COP(=O)(O)OC
not listed: [20]
inactive: all other assays above

Nc1ccc(Cl)cc1
not listed: [11] | [20]
inactive: all other assays above
